HP1b chromo inh = HP1-beta chromodomain-methylated histone interaction inhibition | hit rate 0.56% among 390,000 | P83916 | Potency, µM (top dose mostly 114 µM), for the others: top-dose activity change, negative = inhibition, usual class: inhibitors | AlphaScreen HP1-beta / biotin-H3K9me3 peptide binding; further: nearly all actives have a fitted effect of over 70% in size
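AlphaScreen: HP1-beta (50 nM) preformed 30 min with biotin-H3(1-18)K9me3 peptide (50 nM) in PBS pH 7.4, 0.01% Tween-20. Compound added for 30 min at RT, then streptavidin donor/nickel chelate acceptor beads (10 ug/mL) for 30 min.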
L3MBTL1 block = blocks human L3MBTL1 | Q9Y468 | AlphaScreen L3MBTL1–H3K9me1 peptide binding | Potency, µM (doses to about 57.1 µM), for inactives: at the highest dose activity, negative = inhibition, most hits filed as inhibitors | hit rate 0.66% among 230,000 | AID 485360; further: on the % scale 0 is the no-effect control and ±100 the full control effect; nearly all actives have a fitted effect of over 60% in size
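L3MBTL1 (50 nM) pre-complexed 30 min with biotinylated H3(1-15)K9me1 peptide (75 nM), then compounds added for 30 min at room temperature; AlphaScreen streptavidin donor/nickel chelate acceptor beads (10 ug/mL final) read after 30 min dark incubation.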
BAZ2B block = blocks human BAZ2B. AlphaScreen BAZ2B-H3K14Ac peptide displacement. AID 504333. Potency, µM (highest dose often 114 µM), without a hit: top-dose activity change, negative = inhibition, actives largely listed as inhibitors. hit rate 4.4% among 360,000; further: on the % scale 0 is the no-effect control and ±100 the full control effect; nearly all actives have a fitted effect of over 60% in size
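In this displacement format the biotinylated H3(5-23) peptide acetylated at Lys14 serves as ligand at 50 nM, with BAZ2B at 50 nM in PBS pH 7.4 containing 0.01% Tween-20. Donor and acceptor beads are 10 ug/mL final.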
G9a block = G9a (human) methyltransferase inhibition. Q96KQ7. G9a H3K9 monomethylation, AlphaScreen, 2 h. Potency, µM (highest dose often 102 µM), without a hit: top-dose activity, negative = inhibition, actives largely listed as inhibitors. hit rate 8.8% among 350,000. AID 504332; further: on the % scale 0 is the no-effect control and ±100 the full control effect; nearly all actives have a fitted effect of over 75% in size
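Signal arises when biotinylated H3K9 peptide, once monomethylated, bridges streptavidin donor and antibody-captured acceptor beads. Enzyme at 20 nM was preincubated 15 min with test compounds; peptide 500 nM and SAM 20 uM then reacted for 2 h.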
JMJD2A Tudor = inhibitors of human JMJD2A Tudor domain | hit rate 4.4% among 390,000 | AlphaScreen JMJD2A-Tudor / H3K4me3 peptide binding | AID 504339 | O75164 | Potency, µM (series often up to 114 µM), for the others: at the top dose activity change, negative = inhibition, usual class: inhibitors; further: on the % scale 0 is the no-effect control and ±100 the full control effect; nearly all actives have a fitted effect of over 50% in size
An asterisk follows results filed as active; ? = inconclusive; / = no result shown; ! = repeats disagree; [ ] = another dose, or the depositor's remark. Rows were chosen to be rich in hits. Some 11% of all compounds tested hit in one or more screens of this group. The call rests on the fitted dose curve; in most records, active means well fitted inhibition curve with a large enough effect; inconclusive means small, poorly fitted or top-dose-only effect; inactive means no such curve, though single readings can be large or run the other way. Potency means the concentration at half of the fitted maximal effect.

SMILES	HP1b chromo inh	L3MBTL1 block	BAZ2B block	G9a block	JMJD2A Tudor
CCCC(=O)O[C@]1(C(=O)COC(C)=O)CC[C@H]2C3C[C@H](F)C4=CC(=O)C=CC4(C)[C@@]3(F)[C@@H](O)CC21C (stereo partly specified)	/	/	/	-6%[12.7 µM]	/
CCOC(=O)C(C(=O)OCC)N(Cc1cc(OC)ccc1OC)C(=O)C1CC(CO[Si](C)(C)C(C)(C)C)=CN1C(=O)OC(C)(C)C (stereo unspecified)	8%	/	/	/	-35%
Cc1cc2nc(C)c(=O)n(C)c2cc1C	10%	-3%	4%	7%[59 µM]	35µM*
CSc1ccccc1C(=O)NCCOc1cccc(C)c1	71%	6%	-15%	45µM*	-3%
O=C(CCn1c(=O)c2ccccc2n(Cc2cccc(F)c2)c1=O)NCc1ccc2c(c1)OCO2	20%	/	-1%	6%[59 µM]	1%
Nc1c(-c2ccccc2)cc[nH]c1=O	/	/	/	/	8.9µM*
Cc1ccc(CNC(=O)c2c(C)oc3ncnc(N4CCOCC4)c23)cc1	32%	/	10%[57.1 µM]	3%[59 µM]	-5%
CN(CCOc1ccc(Cl)cc1)CC(O)c1ccccc1 (stereo unspecified)	71µM*	/	20µM*	3.5µM*	1.1µM*
COc1ccccc1N(CC(O)CN1CCOCC1)S(=O)(=O)c1ccccc1 (stereo unspecified)	-1%	/	-9%	50µM*	-15%
COc1ccc(/C=N/N2CCN(C)CC2)cc1O	-6%	-6%	15%	32µM*	-14%
CCOC(=O)NC1(NC(C)C)Oc2ccccc2O1	-24%	/	7%	10µM*	7%[11.4 µM]
CN(C)CCOc1cccc(Cl)c1	?	0%	?	8.9µM*	22µM*
CN(CCc1ccc(Cl)c(Cl)c1)CCN1CCCCCC1	/	/	/	22%[59 µM]	/
Cc1oc(/C=N/NC(=O)CN(c2ccccc2Br)S(C)(=O)=O)cc1Br	-26%	-8%	?	71µM*	?
Cc1cc(Nc2ccc(C)c(Cl)c2)n2nc(Cc3ccccc3)nc2n1	40%	/	-21%	21%[59 µM]	-25%
COc1ccccc1NC1=CC(=O)CC(c2ccccc2)C1 (stereo unspecified)	29%	-3%	2%	?	-7%
Cc1cccc(C)c1Nc1nnc(SCc2cc([N+](=O)[O-])cc3c2OCOC3)s1	21%	/	?	50µM*	-32%
CCC1CO/C(=C(\C(Cl)=C(Cl)Cl)[N+](=O)[O-])N1 (stereo unspecified)	?	/	2%	79µM*	-16%[11.4 µM]
Cc1cn(C2OC(COC(=O)c3ccccc3)C(O)C2Cl)c(=O)[nH]c1=O (stereo unspecified)	53%	5%	-13%	50µM*	-5%
CN1CC=C2C(C#N)=C(N)C(C#N)(C#N)C(c3ccsc3)C2C1 (stereo unspecified)	43%	0%	-27%	/	-25%[11.4 µM]
CCC(C)(C)n1nnnc1C(c1cc2ccc(OC)cc2[nH]c1=O)N1CCc2ccccc21 (stereo unspecified)	-22%	-15%	?	13µM*	?
COc1ccc2c(c1OC)C(=O)O[C@H]2C1c2c(cc3c(c2OC)OCO3)CCN1C (stereo partly specified)	/	/	/	-2%[2.33 µM]	/
O=C(CSc1nc2scc(-c3ccccc3)c2c(=O)[nH]1)Nc1ccccc1	32%	/	0%	/	-25%
CCOc1cc(CNc2ccc3c(c2)OCCO3)cc(Br)c1OCC(N)=O	-39%	-18%	45µM*	13µM*	50µM*
COc1ccccc1NC(=O)c1sc2ncn(Cc3ccccc3Cl)c(=O)c2c1C	24%	/	8%	-4%[59 µM]	-20%
SMILES	HP1b chromo inh	L3MBTL1 block	BAZ2B block	G9a block	JMJD2A Tudor
COc1ccc(Br)c(C(=O)Nc2cc3c(cc2N2CCOCC2)n(C)c(=O)n3C)c1	6%	/	79µM*	-43%[59 µM]	-19%
S=c1[nH]nc(-c2n[nH]c3c2CCC3)n1/N=C/C=C/c1ccccc1	5%	/	-11%	/	50µM*
CC1CCN(CC(=O)Nc2ccc(N3CCCCCC3)cc2)CC1	22µM*	?	20µM*	10µM*	20µM*
COc1cc(NC(=O)c2noc3c2CC(C(C)(C)C)CC3)cc(OC)c1OC (stereo unspecified)	29%	/	-19%	-26%[59 µM]	-8%
COc1ccc(NC(=O)c2cnn(-c3ccccc3)c2C)cc1	28%	2%[2.29 µM]	-5%	10%[0.501 µM]	-8%
CCOC(=O)c1c2c(n(C)c1C)C(=O)C(=O)c1ccc(Br)cc1-2	9%	/	/	/	-16%[57.1 µM]

Assay outcomes: PubChem BioAssay, National Center for Advancing Translational Sciences (NCATS)
